Active and inactive are the calls of the source. The calls were made as follows: active = hit-call score of the fitted dose curve at least 0.9, where 1 is the maximum; inactive = score below 0.9.
Read-out: Cellular tumor antigen p53 (Homo sapiens) (UniProt P04637)
Assay: LTEA_HepaRG_TP53: Life Technologies and Expression Analysis (LTEA) Assay for Tumor Protein P53 (TP53) using HepaRG (AID 2283537)
Conditions: mRNA level, 48 h; actives raise or lower the signal
Method: LTEA_HepaRG is a cell based, multiplexed-readout assay that uses HepaRG, a human liver cell line, with measurements taken at 48 hours after chemical dosing on a 96-well plate.LTEA_HepaRG_TP53 is one of 102 assay component(s) measured in the LTEA HepaRG cell culture assay. It is a marker of Oxidative Stress.Data from the assay component LTEA_HepaRG_TP53 was analyzed into 1 endpoint. This assay endpoint, LTEA_HepaRG_TP53, was analyzed with bidirectional fitting relative to DMSO as the negative control and baseline of activity. Using a type of inducible reporter, measures of mRNA induction for gain or loss-of-signal activity can be used to understand regulation of transcription factor activity. To generalize the intended target to other relatable targets, this assay endpoint is annotated to the dna binding intended target family, where the subfamily is tumor suppressor.
A total of 1060 chemcials from the ToxCast library were tested in eight-point concentration-response experiments. Cell culture and cytotoxicity assays were conducted at Thermo Fisher Scientific's Custom Services facility (Madison, WI). A single lot of human HepaRG cells (Thermo Fisher Scientific, Frederick, MD) was used for the cell culture experiments. 96-well format collagen type I coated plates of human HepaRG cells were prepared using established methods. Briefly, cryopreserved HepaRG cells were thawed, plated at a density of approximately 100,000 cells/well in HepaRG Thaw, Plate, and General Purpose media (HPRG770, Thermo Fisher Scientific), and incubated for 48 hours. 0.5% DMSO was selected as vehicle control to balance the requisite need of DMSO in HepaRG cultures to maintain differentiation (for example, baseline metabolism, proportions of hepatocytes vs. cholangiocytes), while enabling further hepatic receptor pathway activation (for example, PXR and CAR) in response to chemical exposure. 48 hours after plating, the culture medium was replaced with HepaRG Serum-Free Incudtion Media. Cells were exposed to each test chemical in duplicate and maintained in CO2 incubators for another 48 hours. Chemical plates were thawed to room temperature and 200x concentrations of treatment groups were prepared. 8-point conentration-reponse curves were made with the highest exposure at 100 uM, followed by half-log dilutions, all in 0.5% DMSO. Each test plate contained variouse controls, induction positive controls (1mM phenobarbital), cytotoxicity positive controls ([…] aflatoxin B1), vehicle controls (0.5% DMSO), and total lysis controls (0.5% DMSO). Cell morphology images were taken using an Essen IncuCyte FLR automated microscope, with six 96-well plates imaged in about 24 minutes. Images were captured and exported and JPEG files. Spent culture media was transfered to black-well plates for the LDH assay, and remaining media was sorted at -80 C for later use. Cells were treated with RLT buffer and frozen until shipped for gene expression analysis. Total RNA was isolated from the cell suspension in 75 uL of Buffer RLT (Qiagen, Germantown, MD 20874) by Quintiles/Expression Analysis (Durham, NC) using a custom isolation procedure. Total RNA from each plate well was transferred to a preamplification plate. Fluidigm's 96.96 Dynamic ArrayTM (Fluidigm, Amsterdam, the Netherlands) technology was used for gene expression analyses by quantitative reverse transcription polymerase chain reaction (qRT-PCR, performed by Quintiles/Expression Analysis, Durham, NC)89. Standard TaqManTM Assays (Applied Biosystems/ThermoFisher Scientific, Foster City, CA) were used to assess the expression of 93 genes selected based on their selectivity and sensitivity to important hepatic receptors known to be modulated by environmental chemicals; importance in human hepatocyte functionality; and hepatotoxicity. […]

Cellular tumor antigen p53 (Homo sapiens), sequence (P04637 whole entry, looked up): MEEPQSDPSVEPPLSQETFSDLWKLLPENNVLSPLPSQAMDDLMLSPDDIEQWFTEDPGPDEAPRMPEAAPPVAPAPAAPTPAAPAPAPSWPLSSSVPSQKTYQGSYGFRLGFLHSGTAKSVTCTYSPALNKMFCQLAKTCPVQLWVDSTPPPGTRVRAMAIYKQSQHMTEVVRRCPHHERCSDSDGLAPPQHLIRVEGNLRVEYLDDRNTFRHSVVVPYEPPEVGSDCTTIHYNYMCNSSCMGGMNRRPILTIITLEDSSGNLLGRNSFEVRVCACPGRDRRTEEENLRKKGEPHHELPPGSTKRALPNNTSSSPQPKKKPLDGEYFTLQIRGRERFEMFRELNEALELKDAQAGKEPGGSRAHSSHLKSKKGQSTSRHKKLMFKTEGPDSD

Row | SMILES | outcome | AC50
1 | FC(F)(F)C(F)(F)C(F)(F)C(F)(F)C(F)(F)C(F)(F)CCI | inactive | 
2 | O=C(O)CCCCC(=O)O | inactive | 
3 | C=CCOC(=O)c1ccccc1C(=O)OCC=C | inactive | 
4 | CC1(C)NC(=O)NC1=O | inactive | 
5 | Oc1ccc2c(c1)OC[C@@H](N1CCC(O)(c3ccc(F)cc3)CC1)[C@H]2O | inactive | 
6 | CCCc1cc(=O)[nH]c(=S)[nH]1 | inactive | 
7 | Cc1ccccc1Cl | inactive | 
8 | CCCCCCCCCCCC(=O)OC | inactive | 
9 | Oc1ccc2ccccc2c1N=Nc1ccccc1 | inactive | 
10 | Cc1nc(C)nc(N2C[C@@H](C)N(c3ccnc([C@@H](C)O)n3)[C@@H](C)C2)n1 | inactive | 
11 | Cc1nc(-c2ccc3c(c2)CCN(CCC2CCC(NC(=O)/C=C/c4ccc(F)cc4)CC2)CC3)no1 (stereo not given) | inactive | 
12 | CC1=C(/C=C/C(C)=C/C=C/C(C)=C/CO)C(C)(C)CCC1 | inactive | 
13 | C[C@]12C=CC(=O)C=C1CC[C@@H]1[C@@H]2C(=O)C[C@@]2(C)[C@H]1CC[C@]2(O)C(=O)CO | inactive | 
14 | OC[C@@H](O)[C@@H](O)[C@H](O)[C@H](O)CO | inactive | 
15 | NC(=O)Cn1c(=O)cc(CCN2CCN(c3nccc4sccc34)CC2)c2ccc(F)cc21 |  | 50 µM (active)
16 | Cc1ccc(N(C)C)cc1 | inactive | 
17 | CC(C)c1ccc(C(=O)N=C(N)N)cc1S(C)(=O)=O |  | 0.457 µM (active)
18 | Cc1ccc(C(C)C)c(O)c1 | inactive | 
19 | Cc1ccc(C)c(O)c1C | inactive | 
20 | Cc1oc(-c2ccccc2)nc1CCOc1cccc2c1ccn2CCC(=O)O |  | 80.1 µM (active)

Row | SMILES | outcome | AC50
21 | CCCCC(CC)COC(=O)CC(C(=O)OCC(CC)CCCC)S(=O)(=O)O (stereo not given) |  | 50 µM (active)
22 | CC(=O)OCCOCCOCCOC(C)=O | inactive | 
23 | COCCOCCOC |  | 0.59 µM (active)
24 | CCCCCCCCCCCCCO | inactive | 
25 | Cc1ccc(Cl)cc1 | inactive | 
26 | Clc1cc(Cl)c(Cl)cc1Cl | inactive | 
27 | C=CCc1ccc(O)c(OC)c1 | inactive | 
28 | C1CCC(SSC2CCCCC2)CC1 | inactive | 
29 | O=C(OCCCCCOC(=O)c1ccccc1)c1ccccc1 |  | 1.31 µM (active)
30 | COc1cc(S(=O)(=O)O)c(C)cc1N=Nc1c(O)ccc2cc(S(=O)(=O)O)ccc12 | inactive | 
31 | CC(=O)C(C)=CC1C(C)=CCCC1(C)C (stereo not given) | inactive | 
32 | CCCCCCCCCCCCCCCC | inactive | 
33 | CC1(C)CC(N=C=O)CC(C)(CN=C=O)C1 (stereo not given) | inactive | 
34 | O=c1c(O)c(-c2ccc(O)c(O)c2)oc2cc(O)cc(O)c12 | inactive | 
35 | CC(CO)OC(C)CO (stereo not given) (tested in a mixture with another compound) | inactive | 
36 | Nc1ccccc1N |  | 50 µM (active)
37 | Cc1c(C(=O)O)c(O)cc2c1C(=O)c1c(O)c([C@@H]3O[C@H](CO)[C@@H](O)[C@H](O)[C@H]3O)c(O)c(O)c1C2=O | inactive | 
38 | Nc1ccc2c(c1)C(=O)c1ccccc1C2=O |  | 18.2 µM (active)
39 | C[Si]1(C)O[Si](C)(C)O[Si](C)(C)O[Si](C)(C)O1 | inactive | 
40 | O=c1[nH]cc(F)c(=O)[nH]1 | inactive | 

— PubChem BioAssay (EPA / NIEHS)
